Screening data: PubChem, National Center for Advancing Translational Sciences (NCATS)
LMNA splice mod = modulators of lamin A splicing; HeLa LMNA splicing GFP/RFP minigene ratio, 48 h; Potency, µM (highest dose often 46.1 µM), most hits filed as inhibitors; 200,000 tested, 0.01% active; active = well fitted inhibition curve with a large enough effect in the signal ratio, with a control signal flat, not every such curve was filed as active; inconclusive = small, poorly fitted or top-dose-only effect, or effect the other way, or a change in a side signal; the % refers to the signal ratio
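S3 HeLa stable clones carrying a lamin A-EGFP splicing minigene plus DsRed2 were seeded at 600 cells/well in Opti-MEM with 2% FBS, pin-dosed and incubated 48 h at 37°C. Acumen cytometry (488 nm) gave the GFP/RFP total-intensity ratio.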
Luc counter = blocks Kinase-Glo luciferase, a counter-screen artifact. Potency, µM (titrated, usually from 38.3 µM), most hits filed as inhibitors. Q27757. Kinase-Glo luciferase, ATP luminescence, 8 min. AID 1379. 200,000 tested, 0.28% active; note: nearly all actives have a fitted effect of over 60% in size
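Recombinant Kinase-Glo luciferase, 10 uM ATP (linear range), luciferin; imidazole pH 7.2 / KCl / MgCl2 / Tween / BSA buffer; 8 min RT; luminescence.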
ALDH1A1 block = ALDH1A1 (human) enzyme inhibition | P00352 | Purified ALDH1A1, NADH fluorescence, propionaldehyde substrate | Potency, µM (doses to about 75.3 µM), actives largely listed as inhibitors | 220,000 tested, 7.3% active | AID 1030; active = well fitted inhibition curve with a large enough effect, not every such curve was filed as active; inconclusive = small, poorly fitted or top-dose-only effect, or another doubt; inactive = no such curve, though single readings can be large or run the other way
Target sequence (P00352 whole entry, looked up): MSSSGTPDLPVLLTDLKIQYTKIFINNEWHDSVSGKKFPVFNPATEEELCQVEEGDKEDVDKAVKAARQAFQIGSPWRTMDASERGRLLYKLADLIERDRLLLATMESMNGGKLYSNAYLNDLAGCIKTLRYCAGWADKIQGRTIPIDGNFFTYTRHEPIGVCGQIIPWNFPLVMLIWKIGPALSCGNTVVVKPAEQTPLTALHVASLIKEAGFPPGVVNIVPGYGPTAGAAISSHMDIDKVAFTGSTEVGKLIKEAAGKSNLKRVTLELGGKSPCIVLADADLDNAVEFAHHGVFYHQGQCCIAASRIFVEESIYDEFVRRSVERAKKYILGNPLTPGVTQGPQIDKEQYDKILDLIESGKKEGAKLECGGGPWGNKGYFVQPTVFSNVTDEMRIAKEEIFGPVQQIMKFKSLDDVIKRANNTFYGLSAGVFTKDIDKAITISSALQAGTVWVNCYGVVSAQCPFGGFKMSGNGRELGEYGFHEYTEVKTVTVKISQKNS
HPGD inh = HPGD (human) dehydrogenase inhibition; Potency, µM, usual class: inhibitors; AID 894; 150,000 tested, 4.3% active; purified HPGD, NADH fluorescence kinetic, PGE2 substrate; active = well fitted inhibition curve with a large enough effect, not every such curve was filed as active; inconclusive = small, poorly fitted or top-dose-only effect, or another doubt; inactive = no such curve, though single readings can be large or run the other way
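NADH formation kinetics: reaction with 30 uM PGE2 and 1 mM NAD+ (final), 20 nM enzyme, Tris-HCl pH 8 with Tween 20, after 15 min compound preincubation at room temperature. Fluorescence change, last versus first of five reads.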
HTT aggregate = mutant huntingtin aggregation inhibition; PC12 HttQ103-GFP aggregates, Acumen cytometry, 40 h; Potency, µM (titrated, usually from 46.1 µM), usual class: inhibitors; 220,000 tested, 1.1% active; note: nearly all actives have a fitted effect of over 60% in size
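Using laser scanning cytometry, GFP-positive aggregates were counted after lysis of PC12 cells induced with 100 nM tebufenozide to express HTT exon 1 Q103–GFP. Compounds were tested in titration.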
HTT cytoprotect = cytoprotection in Huntington HTT-Q103 PC12 cell model | AID 1471 | 230,000 tested, 0.14% active | Potency, µM (titrated, usually from 56.4 µM), actives largely listed as activators | PC12 HTT-Q103 induced, cytoprotection, ATP luminescence, 40 h; note: nearly all actives have a fitted effect of over 45% in size
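Compounds added alongside 100 nM tebufenozide, which induces toxic Q103 huntingtin exon 1-GFP in stable PC12 cells; surviving cells quantified by luminescent ATP measurement. Medium: phenol red-free DMEM, 5% equine and 5% calf serum.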
A number is an active result; ! = a repeat was not active; [ ] = remark or other dose. Hits are enriched below; roughly 9% of the tested compounds scored in any of these assays. Unless noted, calls come from the whole dose curve; as a rule, active = well fitted curve in the direction sought with a large enough effect; inconclusive = small, poorly fitted or top-dose-only effect, or another doubt; inactive = no such curve, though single readings can be large; an effect the other way counts as inactive or inconclusive.

Cc1ccccc1C1CC(=O)Oc2ccc(C(C)(C)C)cc21 (configuration not stated) was read as Luc counter inactive, ALDH1A1 block inconclusive, HPGD inh inactive and HTT cytoprotect inactive.
`Cc1cc(NS(=O)(=O)c2ccc(NC(=O)c3cc(-c4cccnc4)nc4ccc(Cl)cc34)cc2)no1` gave LMNA splice mod inactive, Luc counter inactive, ALDH1A1 block inactive, HPGD inh 14µM, HTT aggregate inactive and HTT cytoprotect inactive.
For c1ccc(-c2nc3c([nH]2)CCc2nonc2-3)cc1 the results were Luc counter inactive, ALDH1A1 block 4.5µM, HTT aggregate inactive and HTT cytoprotect inactive.
Screening O=C(NCCCCc1ccccc1)C12CN(Cc3ccccc3)CC1C(c1ccc([N+](=O)[O-])cc1)=NO2 (configuration not stated) returned LMNA splice mod inactive, Luc counter inactive, ALDH1A1 block 11.2µM, HPGD inh inactive, HTT aggregate inactive and HTT cytoprotect inactive[10 µM].
Screening CCCc1cc(=O)[nH]c(SCC(=O)Nc2sc3c(c2C#N)CCC(C)C3)n1 (configuration not stated) returned LMNA splice mod inactive, Luc counter inactive, ALDH1A1 block 22µM, HTT aggregate inactive and HTT cytoprotect inactive.
For CN(C)c1ccc(C(=O)N2CC(=O)N(CCc3ccccc3)C(=O)C2)cc1 the results were LMNA splice mod inactive, Luc counter inactive, ALDH1A1 block 6.3µM, HPGD inh inconclusive, HTT aggregate inactive and HTT cytoprotect inactive.
Screening CC(=O)N1CCc2cc(S(=O)(=O)NC(Cc3ccccc3)C(=O)Nc3cc(C)ccn3)ccc21 (configuration not stated) returned LMNA splice mod inactive, Luc counter inactive, ALDH1A1 block 10µM, HPGD inh inactive, HTT aggregate inactive[9.22 µM] and HTT cytoprotect inactive.
For O=C(NNc1ccc(Cl)cc1)c1sccc1Cl the results were LMNA splice mod inactive, ALDH1A1 block 8.91µM, HTT aggregate inactive[9.22 µM] and HTT cytoprotect inactive[10 µM].
Screening CC1(C)CC(=O)C(C=NCCN2CCNC2=O)=C(O)C1 returned LMNA splice mod inactive, Luc counter inactive, ALDH1A1 block 20µM, HPGD inh inactive and HTT aggregate inactive.
For Cn1c(=O)c2c(SCc3cccnc3)nc(CC(C)(C)C)nc2n(C)c1=O the results were LMNA splice mod inconclusive, Luc counter inactive, ALDH1A1 block 0.89µM, HPGD inh inactive, HTT aggregate inactive and HTT cytoprotect inactive.
Screening CCn1c(O)c(N=NC(=O)CNC(=O)/C=C/c2ccco2)c2ccccc21 returned LMNA splice mod inactive, Luc counter inactive, ALDH1A1 block inconclusive, HPGD inh inactive, HTT aggregate inactive and HTT cytoprotect inactive[10 µM].
Screening CCOC(=O)C1=C(CSc2nc(-c3ccncc3)ccc2C#N)OC(N)=C(C#N)C1c1cccnc1 (configuration not stated) returned LMNA splice mod inactive, Luc counter inactive, ALDH1A1 block inconclusive, HPGD inh inactive, HTT aggregate inactive[9.22 µM] and HTT cytoprotect inactive.
Screening CC(C)(C)c1ccc(C(=O)NNC(=O)Cc2cccc3ccccc23)cc1 returned LMNA splice mod inactive, Luc counter inactive, ALDH1A1 block inactive, HPGD inh inconclusive, HTT aggregate inactive[9.22 µM] and HTT cytoprotect inactive.
COC(=O)C1=C2SC(C)C(=O)N2C(N)=C(C#N)C1c1cc(OC)c(OC)c(OC)c1 (configuration not stated) was read as LMNA splice mod inactive, Luc counter inactive, ALDH1A1 block inactive, HPGD inh inactive, HTT aggregate inactive and HTT cytoprotect inactive.
For CC1(C)Cc2ccccc2C(NNC(=O)c2ccccn2)=N1 the results were LMNA splice mod inconclusive, Luc counter inactive, ALDH1A1 block inactive, HPGD inh inactive, HTT aggregate 18µM and HTT cytoprotect inactive.
For CN(C)c1ccc(C(CC(=O)c2ccccc2)C2CCCCC2=O)cc1 (configuration not stated) the results were LMNA splice mod inactive, Luc counter inactive, ALDH1A1 block inconclusive, HPGD inh inactive, HTT aggregate inactive and HTT cytoprotect inactive[10 µM].
For COC(=O)C1C(c2ccc(N(C)C)cc2)C(C(=O)OC)S(=O)(=O)CS1(=O)=O (configuration not stated) the results were Luc counter inactive, ALDH1A1 block 10µM, HTT aggregate inactive[9.22 µM] and HTT cytoprotect inactive.
Cc1ccc(NC(=O)C(=O)NC(C)C2COc3ccccc3O2)cc1 (configuration not stated) was read as LMNA splice mod inconclusive, Luc counter inactive, ALDH1A1 block inactive, HPGD inh inactive, HTT aggregate inactive and HTT cytoprotect inactive.
For CCOC(=O)C(NC(C)=O)(NS(=O)(=O)c1ccccc1)C(F)(F)F (configuration not stated) the results were LMNA splice mod inactive, Luc counter inactive, ALDH1A1 block inactive, HPGD inh inactive, HTT aggregate 3.2µM and HTT cytoprotect inactive.
Screening Nc1c(C(=O)N2CCOCC2)sc2nc3c(cc12)CCC3 returned LMNA splice mod inactive, Luc counter 11.2µM, ALDH1A1 block inactive, HTT aggregate inactive[9.22 µM] and HTT cytoprotect inactive[10 µM].
For O=C(c1ccc(-n2cccc2)cc1)N1CCOCC1 the results were LMNA splice mod inactive, Luc counter inactive, ALDH1A1 block inactive, HPGD inh inconclusive, HTT aggregate inactive and HTT cytoprotect inactive.
`COc1ccc(Br)cc1C(=O)Nc1cccc(NC(=O)c2ccco2)c1` gave LMNA splice mod inconclusive, ALDH1A1 block inactive, HTT aggregate inactive and HTT cytoprotect inactive.
Screening CC(=O)CCS(=O)(=O)c1ccc(Oc2ccc(S(=O)(=O)CCC(C)=O)cc2)cc1 returned LMNA splice mod inconclusive, Luc counter inactive, ALDH1A1 block inconclusive, HPGD inh inactive, HTT aggregate inconclusive and HTT cytoprotect inactive[10 µM].
For COc1ccc(OCCC(=O)OCc2c(C)noc2C)cc1 the results were LMNA splice mod inactive, Luc counter inactive, ALDH1A1 block inactive, HPGD inh inactive, HTT aggregate inactive and HTT cytoprotect inactive.
CC(=O)Nc1ccc(S(=O)(=O)n2nc(-c3ccc(C)cc3)nc2N)cc1 was read as LMNA splice mod inconclusive, Luc counter inactive, ALDH1A1 block inactive, HPGD inh 6.3µM, HTT aggregate inactive and HTT cytoprotect inactive.
Screening O=C(c1ccc2snnc2c1)N1CCCCC1 returned LMNA splice mod inactive, Luc counter inactive, ALDH1A1 block inactive, HPGD inh 16µM, HTT aggregate inactive and HTT cytoprotect inactive[10 µM].
`Cc1sc2nc(CN3CCOCC3)nc(N3CCOCC3)c2c1C` gave LMNA splice mod inactive, Luc counter inactive, ALDH1A1 block 14µM, HPGD inh inactive, HTT aggregate inconclusive and HTT cytoprotect inactive.
Screening CC1=CC(C)C2C(=O)N(c3ccccc3)NC(=O)C2C1 (configuration not stated) returned LMNA splice mod inactive, Luc counter inactive, ALDH1A1 block inactive, HPGD inh inactive, HTT aggregate inactive and HTT cytoprotect inactive[10 µM].
For COc1ccc(C(c2oc(CO)cc(=O)c2O)c2oc(CO)cc(=O)c2O)cc1 the results were Luc counter inactive, ALDH1A1 block inactive, HTT aggregate inactive and HTT cytoprotect inactive.
Screening Cc1ccc([N+](=O)[O-])cc1-c1ccc(/C=C(\C#N)c2[nH]nc(N)c2C#N)o1 returned LMNA splice mod inconclusive, Luc counter inactive, ALDH1A1 block inactive, HPGD inh 2.2µM and HTT aggregate inactive.
Clc1ccc(CSc2nnc(NC3=NCCCCC3)s2)cc1 was read as LMNA splice mod inconclusive, Luc counter inactive, ALDH1A1 block inconclusive, HPGD inh inactive, HTT aggregate inactive and HTT cytoprotect inactive[10 µM].
